# Bioassay records deposited in PubChem by National Center for Advancing Translational Sciences (NCATS).
# This is a sample that favours compounds with a hit; in the whole collection about 4.4% have one here.
# p53ts 39C kill: p53ts cell cytotoxicity, nonpermissive temperature; H1299-p53A138V viability at 39C, ATP luminescence, 24 h; Potency, µM (doses to about 46.1 µM), without a hit: at the highest dose activity change, negative = cell killing, usual class: cytotoxic; actives 1.5% (n = 130,000); note: nearly all actives have a fitted effect of over 55% in size
# p53ts 32C tox: cytotoxicity in p53ts cells at permissive temperature; H1299-p53A138V at 32C, ATP luminescence viability, 24 h; Potency, µM (doses to about 46.1 µM), without a hit: at the top dose activity change, negative = cytotoxicity, most hits filed as cytotoxic; actives 0.93% (n = 130,000);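 note: 0% = DMSO and -100% = full killing by reference compound; nearly all actives have a fitted effect of over 55% in size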
#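 H1299-p53 A138V cells (temperature-sensitive p53) exposed 24 h to up to 46 uM compound at 32C, where p53 is wild-type in conformation. Viability read as ATP luminescence and normalised to DMSO and 100 uM tamoxifen. AC50 fitted with the Hill equation.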
# HPGD block: blocks human HPGD enzyme activity | P15428 | Potency, µM, for inactives: top-dose activity change, negative = inhibition, hits mostly inhibitors | purified HPGD, NADH fluorescence kinetic, PGE2 substrate | actives 4.3% (n = 150,000); active = well fitted inhibition curve with a large enough effect, not every such curve was filed as active; inconclusive = small, poorly fitted or top-dose-only effect, or another doubt; inactive = no such curve, though single readings can be large or run the other way
# Target sequence (P15428 whole entry, looked up): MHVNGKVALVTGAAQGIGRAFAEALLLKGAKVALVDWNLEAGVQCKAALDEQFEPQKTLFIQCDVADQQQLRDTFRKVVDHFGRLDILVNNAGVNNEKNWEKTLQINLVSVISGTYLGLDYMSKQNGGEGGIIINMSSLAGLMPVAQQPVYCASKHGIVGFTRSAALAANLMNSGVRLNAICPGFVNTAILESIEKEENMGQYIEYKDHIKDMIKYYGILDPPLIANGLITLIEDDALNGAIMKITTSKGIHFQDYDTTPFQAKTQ
#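 20 nM HPGD preincubated 15 min at room temperature with compound in 50 mM Tris-HCl pH 8, 0.01% Tween 20. Started with 1 mM NAD+ and 30 uM prostaglandin E2; NADH fluorescence (360/450 nm) read 5 times over 30-s intervals, last minus first.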
# 12-hLO inh: blocks human 12-lipoxygenase activity; P18054; purified 12-hLO, xylenol orange hydroperoxide absorbance; Potency, µM (top dose mostly 57.1 µM), for the others: top-dose activity change, negative = inhibition, actives largely listed as inhibitors; actives 0.12% (n = 150,000); AID 1452; note: nearly all actives have a fitted effect of over 55% in size
#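 150 nM 12hLO, 25 mM Hepes pH 7.0 + 0.01% Triton X-100; cpd preinc 15 min RT; 40 uM arachidonic acid, 30 min RT; Fe-XO 30 min; A573/A405 ratio as read-out.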
# The depositor's hits bear a star; u = inconclusive; x = not tested or not shown; [ ] = dose if it differs, or a comment. Unless noted, calls come from the whole dose curve; as a rule, active = well fitted curve in the direction sought with a large enough effect; inconclusive = small, poorly fitted or top-dose-only effect, or another doubt; inactive = no such curve, though single readings can be large; an effect the other way counts as inactive or inconclusive. Unless noted, % is set by controls: 0 for no effect and ±100 for the full control effect; potency is the fitted concentration of half-maximal effect.
SMILES,p53ts 39C kill,p53ts 32C tox,HPGD block,12-hLO inh
CCOC(=O)C1=C(C)Nc2nc(SCC)nn2C1c1ccc(OC)cc1 (stereo unspecified),x,x,-21%,5%
Cc1onc(-c2ccccc2)c1C(=O)NCCc1ccc(S(N)(=O)=O)cc1,x,x,-14%,0%
Cc1ccc(C)n1-c1nnc(N2CCCC(C(=O)NCc3ccc(Cl)cc3)C2)s1 (stereo unspecified),-11%,-2%,x,x
Cc1ccc(NC(=O)NCCOCCn2c(=O)oc3ccccc32)c(C)c1,-1%,-5%,x,x
CCC(=O)NC(=S)Nc1ccc(NC(=O)COc2ccc(Cl)cc2Cl)cc1,x,x,-13%,-25%
Cc1cccc(NC(=O)N2CCN3CCCCC3C2)c1C (stereo unspecified),-5%,-2%,x,x
CSc1nsc(SC)c1C(=O)NCCNS(=O)(=O)c1ccc(C)cc1,15%,4%,20µM*,u
Cc1ccc(C2c3c(-c4ccccc4O)n[nH]c3C(=O)N2CCc2ccccc2)cc1 (stereo unspecified),32µM*,13µM*,x,x
CCOC(=O)c1cnc(-n2nc(C)cc2C)nc1N(C)C,2µM*,3.2µM*,-17%,3%
O=C1NC(=S)S/C1=C/c1ccc(N2CCOCC2)o1,x,x,7.9µM*,-28%
CCCCNC(=O)/C=C1\Sc2ccccc2NC1=O,x,x,18µM*,-3%
O=C(c1ccc(F)cc1)c1ccc(N2CCCC2)cc1,u,-22%,28µM*,-20%
Fc1ccc(CSc2nnc(-c3cccs3)o2)cc1,7%,2%,16µM*,-16%
O=C(c1ccc(COc2ccccc2[N+](=O)[O-])o1)N1CCCCC1,x,x,22µM*,-4%
CC(C)N=C(NC#N)SCc1ccccc1,x,x,-11%,6%
O=C(NCc1cccs1)c1ccc(CSc2nc3cccnc3n2Cc2ccccc2)cc1,x,-11%,x,x
CC(OC(=O)c1cccnc1)C(=O)NCc1ccc2c(c1)OCO2 (stereo unspecified),x,x,x,1%
Cc1nc2ccccc2n1CCc1nc2c3ccccc3nc(SCC(=O)Nc3ccc(C(C)C)cc3)n2n1,10µM*,u,x,x
O=C(NCCSc1ccccc1)c1ccccc1Cl,x,x,13µM*,-1%
O=C(Cn1c(-c2cccs2)cc2ccccc21)NCCCN1CCN(c2ccc(F)cc2)CC1,x,3%,x,x
CC(C)(C)SCCNC(=O)c1ccccc1,x,x,-17%,-3%
O=C(CCCCCCN1C(=O)c2ccccc2C1=O)Nc1nccs1,-7%,-14%,7.9µM*,5%
CCOC(=O)c1ccc(Nc2nnc3nc(C)cc(C)n23)cc1,8%,9%,22µM*,3%
CC(=O)/C=C\c1cn(-c2ncc(C(F)(F)F)cc2Cl)c2ccccc12,x,x,32µM*,-5%
Cc1ccc(/C=C2\CCCC3=C2NC(=S)NC3c2ccc(C)cc2)cc1 (stereo unspecified),x,x,32µM*,u
SMILES,p53ts 39C kill,p53ts 32C tox,HPGD block,12-hLO inh
CC(=O)N1CCN(c2ccc(NC(=O)c3ccccc3Br)cc2Cl)CC1,37%,-1%,16µM*,1%
Cc1cc(NC(=O)CCN2C(=O)/C(=C/c3ccccc3Cl)SC2=S)no1,6%,x,-6%,1%
O=C(O)c1ccc(-n2nnnc2SCc2ccccc2F)cc1,-12%,-4%,16µM*,7%
CC1CCCC(NC(=O)c2ccc(CNc3c(N4CCCC4)c(=O)c3=O)cc2)C1C (stereo unspecified),9%,6%,u,-6%
CCc1ccc(C(=O)NCc2cccs2)s1,-14%,-12%,18µM*,4%
CCOC(=O)c1c(-c2ccncc2)csc1N,-2%,4%,u,4%
Cc1ccc(CNC(=O)CCCc2nc3ccccc3s2)cc1,x,x,u,2%
Cc1cccc(Nc2nc(-c3ccccc3)c3cc(C)ccc3n2)c1,1%,3%,x,x
COc1ccccc1CNC(=O)Cn1cccc1,x,x,16µM*,-4%
CCN(Cc1ccccc1)C(=O)c1cc2ccc3cccnc3c2[nH]1,32µM*,u,x,x
CCN1CCN(C(=S)c2ccc(SC)cc2)CC1,x,x,u,1%
Cn1c(=O)c(C(=O)Nc2ncccc2O)c(O)c2ccccc21,-20%,-16%,22µM*,-14%
CCN(CC)c1cc2c(cc1F)c(=O)c(S(=O)(=O)c1ccccc1)cn2Cc1ccccc1,x,-3%,x,x
COC(=O)c1n[nH]n(-c2ccccc2)c1=O,11%,-10%,x,x
CC(C)(C)c1cc(C(=S)N2CCN(CCO)CC2)cc(C(C)(C)C)c1O,5%,21%,25µM*,u
Cc1sc2ncnc(SCC(=O)c3cccs3)c2c1C,-9%,-13%,-24%,-6%
O=C(c1ccncc1)N1CCC2(CC1)CCN(C(c1ccccc1)c1ccccc1)CC2,7%,-5%,-2%,2%
Cc1c(Cl)cccc1NC(=S)NCCC(c1ccccc1)c1ccccc1,x,x,-19%,7.9µM*
COc1ccc(NC(=O)c2ccc(CNc3c(NC4CCCCC4)c(=O)c3=O)cc2)cc1OC,x,x,18µM*,-2%
O=C(O)CCN1C(=O)/C(=C/c2ccc(-c3nc4ccccc4s3)o2)SC1=S,x,x,13µM*,-8%
CCCCCCCCC#CCC#CCC#CCCCC(=O)O,x,x,-16%,-3%
CCC(=O)Nc1ccc2nc(SCCOc3ccc(C)cc3OC)sc2c1,-25%,-21%,x,x
CN1CCN(C(=O)/C(=C/c2ccccc2)c2ccccc2)CC1,x,x,13µM*,1%
CC1CCN(C(=O)CSc2nc(N)cc(N)n2)CC1,-4%,-8%,16µM*,0%
CCCC(=O)c1ccc2c(c1)OCCO2,x,x,28µM*,-3%
SMILES,p53ts 39C kill,p53ts 32C tox,HPGD block,12-hLO inh
Cc1cccc(C(=O)CC(=O)c2cc(Cl)ccc2O)c1,x,x,16µM*,-29%
COc1cccc(CNC(=O)CSc2nnc(C)c3c(C)n(-c4ccccc4)nc23)c1OC,25µM*,-6%,x,x
CC(=O)c1ccc(S(=O)(=O)Nc2ccc(-c3cn4c(C)csc4n3)cc2)cc1,1%,-1%,x,x
COc1ccc(C2CC(=O)N3CN(Cc4ccco4)CSC3=C2C#N)cc1 (stereo unspecified),5%,4%,13µM*,-16%
Cc1cc(Nc2ccccc2N2CCOCC2)n2ncnc2n1,11%,-20%,18µM*,-3%
CCc1nc2sc3ccccc3c(=O)c2c(=O)n1Cc1ccco1,7%,-2%,-5%,-4%
